Source: PubChem BioAssay (The Scripps Research Institute Molecular Screening Center)
In the library only some 4.8% were active in any assay of this set; here they are far more common.
SMARCA2 act: activators of SMARCA2 function; MG213 cells, MMTV-luciferase reporter, dexamethasone, overnight; activation, % at 9.1 µM; 370,000 tested, 1% active; AID 652017; in the data active means activation above about 7.8%
hcDAF-12 act: H. contortus DAF-12 activation, primary screen | activation, % at 6.8 µM | HEK293 hcDAF-12 lit1-tk-luc reporter, luminescence; 0% DMSO, 100% Δ7-dafachronic acid | AID 652067 | 370,000 tested, 1.4% active;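 active means activation above the mean of all tested compounds plus 3 SD, cut at about 5.5% in these data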
DAX1 inh-1: blocks DAX1 repression of SF-1 activated StAR promoter. AID 652010. HEK293T StAR-luciferase reporter, SF-1/DAX-1 repression relief. inhibition, % at 6.8 µM. 370,000 tested, 1.1% active;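 active means inhibition above the mean over all tested compounds plus 3 SD, cut at about 3.6% in these data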;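 further: higher inhibition means more luminescence from relief of DAX-1 repression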
DAX1 inh-2: inhibitors of human orphan nuclear receptor DAX1 (NR0B1); P51843; HEK293 Gal4-DAX1 luciferase reporter, luminescence; inhibition, % at 6.75 µM; 340,000 tested, 0.99% active; AID 504766;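 active means inhibition above the mean over all tested compounds plus 3 SD, cut at about 4.2% in these data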;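 further: inhibition shows as a rise in luminescence from relieved DAX1 repression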
ssDAF-12 act: activates DAF-12 receptor from parasite S. stercoralis; HEK293 ssDAF-12/GRIP1 lit1-tk-luc reporter, luminescence; % of 3 µM dafachronic acid response; activation, % at 6.8 µM; 370,000 tested, 1% active; AID 652126;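 active means activation above the mean over all tested compounds plus 3 SD, cut at about 0.9% in these data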
hgDAF-12 ag: hgDAF-12 agonism, primary luciferase screen; HEK293 GAL4-hgDAF12 UAS-luciferase reporter, agonist luminescence; normalized to butyrate control; activation, % at 6.8 µM; 370,000 tested, 1.8% active;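 active means activation above a cutoff set at the mean of all screened compounds plus 3 SD, cut at about 10% in these data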
DAX1 conf: NR0B1 (human) inhibition, confirmation; shares compounds with DAX1 inh-1; 2,400 tested, 87% active; inhibition, % at 6.8 µM; HEK293T StAR-promoter luciferase reporter, SF-1/DAX-1 repression;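 active means inhibition above the average of every tested compound plus 3 SD, cut at about 3.8% in these data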;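 further: active compounds raise luminescence by relieving repression of the StAR reporter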
Target sequence (P51843 whole entry, looked up): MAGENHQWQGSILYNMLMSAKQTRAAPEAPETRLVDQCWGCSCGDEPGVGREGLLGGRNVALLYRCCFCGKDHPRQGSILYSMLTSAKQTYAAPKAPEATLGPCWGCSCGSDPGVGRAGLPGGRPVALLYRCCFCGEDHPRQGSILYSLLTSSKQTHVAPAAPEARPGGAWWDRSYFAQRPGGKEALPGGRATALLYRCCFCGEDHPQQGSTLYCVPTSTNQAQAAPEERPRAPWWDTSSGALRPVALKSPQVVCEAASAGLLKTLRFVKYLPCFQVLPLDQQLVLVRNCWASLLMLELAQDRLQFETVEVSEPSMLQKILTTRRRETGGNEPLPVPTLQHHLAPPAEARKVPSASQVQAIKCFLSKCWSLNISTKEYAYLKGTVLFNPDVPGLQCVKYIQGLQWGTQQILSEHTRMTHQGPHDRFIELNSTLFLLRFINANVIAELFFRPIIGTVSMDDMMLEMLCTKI
SF1 AF2mut Luc: counter-screen for DAX1 inhibitors: nonselective inhibitors with SF-1 AF2 mutant; shares compounds with DAX1 inh-1; 2,400 tested, 78% active; inhibition, % at 6.8 µM; HEK293 StAR-luciferase, luminescence;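 active means inhibition above the mean of all tested compounds plus 3 SD, cut at about 3% in these data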
Hits are given with their value; - = inactive; . = no result given.

SMILES	SMARCA2 act	hcDAF-12 act	DAX1 inh-1	DAX1 inh-2	ssDAF-12 act	hgDAF-12 ag	DAX1 conf	SF1 AF2mut Luc
CC(=O)Nc1nnc(COc2ccc(Cl)cc2)s1	-	-	5.5	-	-	13	6.2	3.0
CN1CCN(c2ccc(NC(=O)c3ccc4ccccc4c3)cc2)CC1	-	-	8.2	-	-	-	10	-
Cc1ccnc(NC(=O)CCNC(=O)c2ccccc2Cl)c1	-	-	5.0	-	-	-	8.5	5.6
CCOc1ccc(C(=O)Nc2ccc3nc(N4CCN(CC)CC4)cc(C)c3c2)cc1	-	-	-	-	-	-	.	.
COc1ccc(C[C@H]2CN3C(=NC[C@@H]3Cc3ccc(O)cc3)N2C[C@H](C)NC(=O)CCC2CCCCC2)cc1	-	-	-	-	-	-	.	.
C=CCn1c(C)cc(C(=O)COc2ncnc3sccc23)c1C	-	6.3	5.2	-	-	11	14	6.5
C/C(=N\NC(=O)c1ccccc1O)c1cccs1	-	-	5.4	-	-	-	5.9	-
CC1(C(=O)NCC2CC2)CCN1C(=O)C/C=C/c1ccccc1 (stereo unspecified)	-	-	-	.	-	-	.	.
CC(C)=CC(=O)Nc1ccc2c(c1)OCO2	-	-	6.1	-	-	-	12	7.7
Cc1cc(N)n2ncc(-c3cccc(Br)c3)c2n1	-	-	4.9	-	-	-	7.0	3.7
CC(CC(=O)N(CCC1=CCCCC1)c1c(N)n(Cc2ccccc2)c(=O)[nH]c1=O)c1ccccc1 (stereo unspecified)	-	-	6.3	-	-	-	-	-
O=C1C2C(c3ccccc3)(C(=O)N1c1ccc(Cl)cc1)C2(c1ccccc1)c1ccccc1 (stereo unspecified)	-	-	-	-	-	-	.	.
COc1cc(/C=C/C(=O)OCC(=O)NCc2ccco2)cc(OC)c1OC	-	-	-	-	-	-	.	.
CCc1ccc(CNc2ccc3c(c2)ncn3C)cc1	-	-	4.6	-	-	-	7.9	6.9
Cc1nn2c(N)c(C#N)cnc2c1-c1ccccc1	-	-	-	-	-	-	.	.
Nc1cnn(C2OC(CO)C(O)C2O)c(=O)n1 (stereo unspecified)	-	-	4.6	-	-	-	6.8	-
COc1ccccc1CCNC(=O)COc1cccc2c1OC(C)(C)C2	-	-	4.6	-	-	-	-	-
O=C(C[n+]1ccc2ccccc2c1)c1ccc2ccc3ccccc3c2c1	-	-	5.3	.	-	-	-	-
N#Cc1ccc(C(=O)NC2=NCCS2)cc1	-	-	-	-	-	-	.	.
COc1ccc(Cc2nc3ccc(C(=O)N4CCOCC4)cc3o2)cc1	-	-	5.4	-	-	-	7.4	3.8
CCSc1nnc(NC(=O)CCN2C(=O)C3CCCCC3C2=O)s1 (stereo unspecified)	-	-	4.8	-	-	-	-	-
O=C(N/N=C/c1ccc(Cl)cc1Cl)c1ccncc1	-	-	-	-	-	-	.	.
Clc1ccc(-c2nnc(SCc3ccon3)o2)c(Cl)c1	-	6.2	7.2	-	-	16	11	5.4
O=c1[nH][nH]c(C(F)(F)F)c1C=NCc1cccc(Cl)c1	-	-	-	-	-	-	.	.
C/C(=N\NC(=O)C1CC1)c1ccc(NC(=O)c2ccc(Br)o2)cc1	-	-	-	.	-	-	.	.
SMILES	SMARCA2 act	hcDAF-12 act	DAX1 inh-1	DAX1 inh-2	ssDAF-12 act	hgDAF-12 ag	DAX1 conf	SF1 AF2mut Luc
c1ccc2[nH]c(COCc3nc4ccccc4[nH]3)nc2c1	.	-	.	.	-	-	.	.
Cc1cccc(N2CCN(C(=O)c3[nH]c(C(F)(F)F)nc3-c3ccccc3)CC2)c1C	-	-	10	.	-	-	9.8	-
O=C(Nc1ncc([N+](=O)[O-])s1)c1ccco1	-	-	6.5	-	-	-	5.7	6.2
O=C(Nc1cccc(F)c1)Nc1ccc2c(c1)OCO2	-	-	7.0	-	-	-	9.2	5.3
CC(C)(CNC(=O)c1ccc(NS(=O)(=O)c2ccc(F)cc2)cc1)N1CCOCC1	-	-	-	-	-	-	.	.
CCCCCCN1C[C@@H](O)[C@H](n2cc(COC(=O)c3ccccc3)nn2)C[C@@H]1c1ccccc1	-	-	4.6	-	-	-	-	-
Cc1ccccc1C(=O)NNC(=O)c1ccoc1C	-	-	-	-	-	-	.	.
CC12C=CC(=O)C=C1CCC1C2C(=O)C[C@@]2(C)C1CCC2(O)C(=O)CO (stereo partly specified)	-	-	-	-	-	-	.	.
Cc1ccc(OCc2cc(C(=O)N3CC4C[C@@H]5CC3C[C@H](C4)C5)no2)cc1C	-	-	5.2	-	-	11	-	3.6
COc1cc(C(=O)OCC(=O)Nc2ccc(F)cc2F)cc(OC)c1OC	-	-	-	-	-	-	.	.
Cc1ccc2c(CN3CCCCC3CCO)cc(=O)oc2c1 (stereo unspecified)	-	-	-	-	-	-	.	.
Cc1cc(C)c(S(=O)(=O)NC2CC(C)(C)NC(C)(C)C2)cc1Br	-	-	-	-	-	-	.	.
COc1ccc(-c2csc3nc(C(C)C)oc(=O)c23)cc1OC	-	-	-	-	-	-	.	.
Cc1ccc2[nH]c(=O)c(C3=NN(C(=O)CCC(=O)O)C(c4cccs4)C3)c(-c3ccccc3)c2c1 (stereo unspecified)	-	-	-	-	-	-	.	.
N/C(=N\OC(=O)c1cccc(C(F)(F)F)c1)c1cnccn1	-	-	5.2	-	-	11	7.3	5.9
O=C(NCCc1ccccc1)c1ccc([N+](=O)[O-])cc1	-	-	5.3	-	-	-	13	7.1
CC(c1ccccn1)N(C)C(=O)c1ccc2nc(Cc3ccccc3F)oc2c1 (stereo unspecified)	-	-	4.8	-	-	-	5.3	4.4
O=C(COC(=O)c1cncc(Br)c1)NCc1ccc2c(c1)OCO2	-	-	-	-	-	-	.	.
Cc1ccc2nc(-c3ccccn3)c(N)n2c1	-	-	5.4	.	-	11	15	6.8
COc1cccc(/C=C/C(=O)NNC(=O)c2ccccc2)c1OC	-	-	5.2	-	-	-	5.1	-
CCN(CC)CCCNC(=S)N(CCO)Cc1cc2cc3c(cc2[nH]c1=O)OCCO3	-	-	-	-	-	-	.	.
CCOc1ccc2oc(=O)cc(C)c2c1	-	-	-	-	-	-	.	.
Cc1cc(C)c2cc3c(N)c(C(=O)N4CCOCC4)sc3nc2c1	-	-	-	-	-	-	.	.
